From PubChem
KLF5 inh = suppresses KLF5 promoter-driven expression | DLD-1 KLF5 promoter-luciferase reporter, luminescence | inhibition, % at 5 µM | hit rate 0.23% among 290,000 | AID 1700;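 active = inhibition above a per-plate limit of that plate's mean compound inhibition plus 3 SD, cut at about 60% in these data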;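 also: 0% = DMSO wells and 100% = LY294002 at 200 µM; higher means less KLF5 promoter-driven luciferase light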
aSyn UTR inh = MLPCN primary screen, SNCA 5' untranslated region. AID 1813. hit rate 0.82% among 300,000. inhibition, % (tested at 7.5 µM). alpha-synuclein 5'UTR reporter, inhibitor activity; in the data active = inhibition above about 60%;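 also: H4 neuroglioblastoma cells stably carrying SNCA 5'UTR luciferase fusion; 0% = DMSO wells and 100% = positive control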
Jurkat NFkB inh = lowers PMA/ionomycin-induced NF-kB signal in Jurkat cells; hit rate 0.53% among 330,000; PMA/ionomycin-induced NF-kB luciferase reporter, luminescence; inhibition, % at 4 µM; in the data active = inhibition above about 50%
697 NFkB inh = lowers PMA/ionomycin-induced NF-kB signal in 697 B cells; 697 B-cell NF-kB luciferase reporter, 16 h; inhibition, % at 4 µM; hit rate 0.33% among 330,000; AID 435022; in the data active = inhibition above about 35%
ANO1 activ = mouse TMEM16A channel activation, primary screen; B-score at 10 µM; Q8BHY3; hit rate 0.3% among 340,000; HEK293 TMEM16A/YFP-H148Q/I152L, iodide quench fluorescence; hits give low values;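 active = fluorescence-ratio B-score plate-corrected deviation score at least 3 library SD below zero, with starting fluorescence score within 5 deviations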;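 also: channel opened by trigger with iodide after compound preincubation; score built on the fluorescence ratio of max minus min over baseline; more negative score means more quench and so TMEM16A activation or potentiation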
Target sequence (Q8BHY3 whole entry, looked up): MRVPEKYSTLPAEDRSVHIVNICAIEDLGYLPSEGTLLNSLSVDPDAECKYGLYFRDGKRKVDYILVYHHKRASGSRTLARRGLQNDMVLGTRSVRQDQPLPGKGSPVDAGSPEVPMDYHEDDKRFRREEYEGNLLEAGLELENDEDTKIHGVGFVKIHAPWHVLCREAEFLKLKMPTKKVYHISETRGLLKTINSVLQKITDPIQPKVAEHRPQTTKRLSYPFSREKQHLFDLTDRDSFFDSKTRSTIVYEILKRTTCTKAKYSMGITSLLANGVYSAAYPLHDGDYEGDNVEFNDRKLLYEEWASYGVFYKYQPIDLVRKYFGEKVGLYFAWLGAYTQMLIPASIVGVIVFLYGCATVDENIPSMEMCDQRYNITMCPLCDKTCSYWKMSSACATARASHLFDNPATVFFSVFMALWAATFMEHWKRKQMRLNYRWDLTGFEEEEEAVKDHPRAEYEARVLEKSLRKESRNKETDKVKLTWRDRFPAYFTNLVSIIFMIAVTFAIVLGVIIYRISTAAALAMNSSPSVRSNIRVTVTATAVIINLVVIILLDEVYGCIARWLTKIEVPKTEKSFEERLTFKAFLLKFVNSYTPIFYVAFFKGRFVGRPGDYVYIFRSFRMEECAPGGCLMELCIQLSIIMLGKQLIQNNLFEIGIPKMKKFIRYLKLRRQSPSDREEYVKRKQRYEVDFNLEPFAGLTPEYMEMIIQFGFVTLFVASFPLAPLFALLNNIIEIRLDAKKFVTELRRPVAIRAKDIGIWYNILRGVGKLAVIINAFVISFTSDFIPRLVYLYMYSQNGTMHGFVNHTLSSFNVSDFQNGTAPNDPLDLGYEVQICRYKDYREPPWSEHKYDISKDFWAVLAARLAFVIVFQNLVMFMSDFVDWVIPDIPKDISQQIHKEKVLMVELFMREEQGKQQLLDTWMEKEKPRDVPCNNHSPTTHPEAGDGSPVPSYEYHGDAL
TMEM16A inh = inhibitors of mouse TMEM16A calcium-activated chloride channel. Q8BHY3. HEK293 TMEM16A/YFP iodide influx fluorescence, ionomycin. normalized B-score (activity score, 25-100; higher = stronger inhibition) at 10 µM. hit rate 1.2% among 310,000. AID 588511;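 active = ratio plate-corrected score three or more library SD toward inhibition, starting fluorescence score within five deviations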;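 also: score derived from kinetic fluorescence span divided by baseline fluorescence per well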
KLF5 confirm = KLF5 inhibition, confirmation assay; shares compounds with KLF5 inh; DLD-1 KLF5 promoter firefly luciferase reporter, luminescence; inhibition, % at 4 µM; hit rate 79% among 610;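 active = inhibition above a set limit taken from the earlier primary screen, cut at about 63% in these data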;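 also: 0% = DMSO wells and 100% = LY294002 at 200 µM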
IEC-6 tox = rat IEC-6 cytotoxicity, KLF5 inhibitor counter-screen. AID 1905. IEC-6 rat intestinal cells, viability luminescence. inhibition, % at 4 µM. shares compounds with KLF5 inh. hit rate 56% among 610; in the data active = inhibition above about 23%;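 also: cells exposed to compounds for 48 hours before viability read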
* marks the source's active call; other numbers are inactive results; i = inactive; nt = no result shown. Shown are actives, neighbours in structure and some others; about 2.5% of the full set was active somewhere.

SMILES	KLF5 inh	aSyn UTR inh	Jurkat NFkB inh	697 NFkB inh	ANO1 activ	TMEM16A inh	KLF5 confirm	IEC-6 tox
Cc1nn(-c2nc3ccccc3[nH]2)c(=O)c2ccccc12	110*	115*	nt	nt	i	i	105*	63*
O=C(N/N=C/c1cc(Cl)ccc1O)c1cccnc1	79*	-10	22	-25	i	i	89*	16
Cc1c(C(=O)OCC(=O)NCCN2C(=O)CSC2=O)cccc1[N+](=O)[O-]	nt	nt	10	12	i	nt	nt	nt
Oc1cccc(C(Nc2nccs2)c2ccc3cccnc3c2O)c1 (stereo unspecified)	74*	132*	49	-49	i	i	92*	63*
COCCN(C(=O)COC(=O)c1ccc(Cl)nc1)c1c(N)n(Cc2ccccc2)c(=O)[nH]c1=O	nt	-12	8	10	i	i	nt	nt
O=[N+]([O-])c1cccc(-c2nnc(-c3ccc4c(c3)OCO4)o2)c1	-6	-78	-97	-135	i	i	nt	nt
CC(=O)Nc1ccc(SCC(=O)c2cc(C)n(-c3ccccc3F)c2C)cc1	-15	34	-15	-111	i	i	nt	nt
CCOc1ccc2[nH]c(C(=O)N/N=C/c3ccc(OC)cc3)cc2c1	66*	76*	47	-9	i	i	73*	58*
Cc1ccc(S(=O)(=O)N(CC(=O)N2CCOCC2)c2ccc(C(C)C)cc2)cc1	4	2	12	-15	i	i	nt	nt
O=C(COc1ccc(Cl)cc1Br)NCC(c1ccco1)N1CCCC1 (stereo unspecified)	nt	nt	8	-20	i	nt	nt	nt
Cc1cc(C(=O)COC(=O)c2ccccc2O)c(C)n1Cc1cccs1	81*	93*	27	1	i	i	78*	-10
Cn1cccc1-c1cc(C(=O)N/N=C/c2cc(Br)ccc2O)[nH]n1	65*	71*	46	0	i	i	79*	-2
CN(C)c1ccc(Nc2nc(N)c3ccccc3n2)cc1	91*	109*	-23	-83	i	i	67*	10
COc1ccc(C(=O)NN(C)c2nc(C(F)(F)F)nc3ccccc23)cc1	82*	33	nt	nt	i	i	96*	81*
COc1ccc(/C=C/C(=O)c2cc(F)ccc2OC(=O)c2ccccc2OC)cc1OC	70*	68*	nt	nt	i	nt	84*	40*
O=c1cc(N2CCN(c3ccc(F)cc3)CC2)[nH]c(=O)n1Cc1ccc(F)cc1	-17	16	7	2	i	i	nt	nt
CCOc1ccc(Nc2nc(N)c3ccccc3n2)cc1	81*	102*	-55	-159	i	i	56	10
Cc1sc2nc(SCC(=O)N3CCOCC3)[nH]c(=O)c2c1-c1ccccc1	-29	-10	3	-7	i	i	nt	nt
CCN1CCN(c2ccc(S(=O)(=O)N3CCCCC3)cc2NC(=O)COc2ccc(F)cc2Cl)CC1	-10	9	-4	-9	i	i	nt	nt
O=C(O)c1ccc(N/N=C/c2c(F)cccc2Cl)cc1	66*	-2	2	-126	i	i	55	0
CC(=O)NC(c1cccc([N+](=O)[O-])c1)c1ccc2cccnc2c1O (stereo unspecified)	62*	123*	49	-21	i	i	96*	80*
O=C(/C=C/Nc1cccc(O)c1)c1ccccc1	-28	-180	-109	-72	i	i	nt	nt
COc1cc(C(=O)N/N=C/c2sccc2C)cc(OC)c1OC	70*	114*	nt	nt	i	nt	86*	63*
O=C(COc1cc(Cl)ccc1Cl)Nc1nnc(C2CC2)s1	-19	2	-5	-33	i	i	nt	nt
N=c1c2c(ncn1CCCO)Oc1c(ccc3ccccc13)C2c1ccccc1 (stereo unspecified)	-14	-34	12	-15	i	i	nt	nt
CCCCN1C=CC(=C2C(=O)c3ccccc3C2=O)C=C1	95*	98*	-4	-33	i	i	56	8
CCCn1c(C)cs/c1=N\C(=S)Nc1ccccc1	118*	2	0	-20	i	i	-18	5
